{
  "source": "PubChem BioAssay (NCATS)",
  "note": "Where “and” joins values, the source holds several entries; their conditions need not be identical. Identical values can stand only once. Records with an inconclusive call do not appear. A number with no mark means an inactive call. Calls come from the whole dose curve.",
  "data": [
    {"target": "Bile acid receptor (Homo sapiens) (UniProt Q96RI1)", "sequence (Q96RI1 whole entry, looked up)": "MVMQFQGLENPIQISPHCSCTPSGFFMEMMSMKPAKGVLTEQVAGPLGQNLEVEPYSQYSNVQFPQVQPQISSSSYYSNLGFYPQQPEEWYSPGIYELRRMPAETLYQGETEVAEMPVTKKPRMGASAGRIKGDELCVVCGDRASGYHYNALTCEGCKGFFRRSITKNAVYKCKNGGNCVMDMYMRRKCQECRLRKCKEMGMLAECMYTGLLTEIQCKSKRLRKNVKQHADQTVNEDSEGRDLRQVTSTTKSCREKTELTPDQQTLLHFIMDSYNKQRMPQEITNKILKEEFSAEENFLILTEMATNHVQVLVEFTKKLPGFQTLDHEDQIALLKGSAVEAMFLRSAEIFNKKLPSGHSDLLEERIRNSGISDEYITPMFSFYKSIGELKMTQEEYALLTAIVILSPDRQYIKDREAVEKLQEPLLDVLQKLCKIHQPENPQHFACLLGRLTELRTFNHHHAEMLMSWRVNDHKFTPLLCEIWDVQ", "experiment": "qHTS assay for small molecule agonists of farnesoid X receptor signaling (AID 588527);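 note: series mostly up to about 77 µM; 0% = vehicle basal and 100% = reference agonist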", "settings": "HEK293T FXR-UAS-bla, beta-lactamase ratio, 16 h; hits give high values", "excerpt": "NIH Chemical Genomics Center [NCGC] U.S. Environmental Protection Agency [EPA] National Institutes of Environmental Health Sciences [NIEHS] National Toxicology Program [NTP] NCGC Assay Overview The farnesoid-X-receptor (FXR), a nuclear hormone receptor is highly expressed in liver, intestine, kidney and adrenal cortex. Natural ligands of FXR are the bile acids (Cholic acid, Chenodeoxy cholic acid etc). It is an important regulator of diverse metabolic pathways, including the bile acid homeostasis, lipid and glucose metabolisms. FXR regulates the expression of target genes by binding either as a monomer or as a heterodimer with RXR (retinoid X receptor). As FXR regulates a large number of target genes involved in bile acid, lipoprotein and glucose metabolisms, it is a potential pharmacological target for bile acid and lipid disorders. Thus screening environmental chemicals on FXR signaling can be used for the studies focused on metabolic syndrome, hepatic and intestinal toxicity etc.\nNCGC Assay Protocol Summary Using a beta-lactamase reporter-gene under control of Farnesoid X receptor (FXR) response element, a cell-based assay [GeneBLAzer FXR-UAS-bla assay developed by Invitrogen] was used to measure FXR ligands signaling. GeneBLAzer FXR-UAS-bla HEK293T cells were used with assay medium containing 10% dialyzed FBS. The assay was performed in clear bottom black Greiner 1536-well plates. Chenodeoxycholic acid and Guggulsterone were used in the screen as agonist and antagonist positive controls respectively. Library compounds were measured for their ability to stimulate the reporter gene activity. Compounds were screened in a titration series in 1536-well format. […] Data was normalized relative to Chenodeoxycholic acid control (100 uM, 100%), and DMSO only wells (basal, 0%). Concentration-response titration points for each compound were fitted to the Hill equation yielding concentrations of half-maximal stimulation (EC50) and maximal response (efficacy) values. qHTS protocol for FXR beta-lactamase assay in agonist mode [Step] [Parameter] [Value] [Description] 1. Reagent; 6 uL; 5000 cells/well 2. Incubation; 37 C for 5-7 hrs 3. Compounds; 23 nL; 0.59 nM to 92 uM 4. Controls (Chenodeoxycholic acid); 23 nL, - One column with dose response, start 200 uM, 1:2 dilutions in duplicates - Final concentrations of 100 uM and 60 uM in two columns 5. Incubation; 37 C for 16 hrs 6. Detection reagent; 1 uL of CCF4-dye 7. Incubation; RT for 2 hrs 8. Detection; Fluorescence; Envision plate reader", "values": [
      {"molecule": "CCOc1ccc(NC(C)=O)cc1", "activation": "0.406% and 4.82%"},
      {"molecule": "CC(O)COc1ccccc1", "note": "(configuration not stated)", "activation": "-2.72%"},
      {"molecule": "CN(C)C(=S)SC(=S)N(C)C", "activation": "1.4%"},
      {"molecule": "O=C(NC(=O)c1c(F)cccc1F)Nc1cc(Cl)c(OC(F)(F)C(F)C(F)(F)F)cc1Cl", "note": "(configuration not stated)", "activation": "-0.875%"},
      {"molecule": "CN(C)c1ccc(C(=C2C=CC(=[N+](C)C)C=C2)c2ccc(N(C)C)cc2)cc1", "activation": "-3.58% and -3.47%"},
      {"molecule": "CC/C(=C(/CC)c1ccc(O)cc1)c1ccc(O)cc1", "activation": "2% and 5.54%"},
      {"molecule": "C[C@]12CC[C@@H]3c4ccc(O)cc4CC[C@H]3[C@@H]1CCC2=O", "activation": "5.41%"},
      {"molecule": "CCCCC1C(=O)N(c2ccccc2)N(c2ccccc2)C1=O", "activation": "-3.79% and -9.64%"},
      {"molecule": "CCOc1ccccc1C(N)=O", "activation": "-0.664%"},
      {"molecule": "CCOC(=O)C(C)(C)Oc1ccc(Cl)cc1", "activation": "1.97%"},
      {"molecule": "c1ccc2[nH]c(-c3cscn3)nc2c1", "activation": "-0.341% and 3.24%"},
      {"molecule": "Cn1cnc2c1c(=O)[nH]c(=O)n2C", "activation": "0.0385%"},
      {"molecule": "CNC(=O)Oc1ccc2c(c1)[C@]1(C)CCN(C)[C@@H]1N2C", "activation": "1.98%"},
      {"molecule": "O=C1C(c2[nH]c3ccccc3c2O)=Nc2ccccc21", "activation": "0.121%"},
      {"molecule": "C[C@@H]1C[C@@H]([C@H](O)CC2CC(=O)NC(=O)C2)C(=O)[C@@H](C)C1", "activation": "0.176% and -1.82% and 1.78%"},
      {"molecule": "Oc1c(Cl)cc(Cl)cc1Sc1cc(Cl)cc(Cl)c1O", "activation": "-0.242%"},
      {"molecule": "Cc1cc(C(C)(C)C)c(O)c(C(C)(C)C)c1", "activation": "9.91% and 2.64%"},
      {"molecule": "CNC(=O)Oc1cccc2ccccc12", "activation": "-1.5%"},
      {"molecule": "CC[n+]1c(-c2ccccc2)c2cc(N)ccc2c2ccc(N)cc21", "activation": "9.69%"},
      {"molecule": "C[C@H]1C(=O)O[C@@H]2CCN3CC=C(COC(=O)[C@](C)(O)[C@]1(C)O)[C@H]23", "activation": "2.9%"},
      {"molecule": "Cc1ccc(O)cc1", "activation": "-0.678%"},
      {"molecule": "COCC(=O)N(c1c(C)cccc1C)C(C)C(=O)OC", "note": "(configuration not stated)", "activation": "3.52%"},
      {"molecule": "O=C(Nc1ccc(Cl)cc1)Nc1ccc(Cl)c(Cl)c1", "activation": "1.41%"},
      {"molecule": "Oc1ccc(/C=C/c2cc(O)cc(O)c2)cc1", "activation": "-3.05% and -1.39%"},
      {"molecule": "COc1ccc2cc3[n+](cc2c1OC)CCc1cc2c(cc1-3)OCO2", "activation": "-1.09%"},
      {"molecule": "CCNc1nc(Cl)nc(NCC)n1", "activation": "-2%"},
      {"molecule": "O=C(OCc1ccccc1)c1ccc(O)cc1", "activation": "1.11%"},
      {"molecule": "CCN(CC)C(=O)c1cccc(C)c1", "activation": "0.006% and -2.52%"},
      {"molecule": "CCOP(=S)(OCC)O/N=C(\\C#N)c1ccccc1", "activation": "8.69%"},
      {"molecule": "O=c1ccc2ccccc2o1", "activation": "2.18% and -1.67%"},
      {"molecule": "N#Cc1nn(-c2c(Cl)cc(C(F)(F)F)cc2Cl)c(N)c1S(=O)C(F)(F)F", "note": "(configuration not stated)", "activation": "6.05%"},
      {"molecule": "Cc1c(N(C)C)c(=O)n(-c2ccccc2)n1C", "activation": "-2.31%"},
      {"molecule": "O=C1c2cccc(O)c2C(=O)c2c(O)cccc21", "activation": "-5%"},
      {"molecule": "CN(C)C(=S)SSC(=S)N(C)C", "activation": "3.15%"},
      {"molecule": "CCN(CC)CCOc1ccc(/C(=C(\\Cl)c2ccccc2)c2ccccc2)cc1", "activation": "1.52%"},
      {"molecule": "Oc1ccc(Cl)cc1Cc1cc(Cl)ccc1O", "activation": "1.29%"},
      {"molecule": "NS(=O)(=O)c1cc2c(cc1Cl)NCNS2(=O)=O", "activation": "-0.539% and 0.498%"}
    ]}
  ]
}
